Structures are written as SMILES. Results filed as inconclusive are left out. More than one record can exist for a structure, and the calls need not agree. Active and inactive are the calls of the source. How the source made its calls, unless noted: active means hit-call score of the fitted dose curve at least 0.9, where 1 is the maximum; inconclusive means response in the unintended direction; inactive means score below 0.9.

Read-out in assay [1]: UDP glucuronosyltransferase (UGT1A6), UGT1A6 (gene 54578)
As to the kind of experiment: LTEA_HepaRG_UGT1A6: Life Technologies and Expression Analysis (LTEA) Assay for UDP glucuronosyltransferase (UGT1A6) using HepaRG (AID 2283539; active means hit-call score of the fitted dose curve at least 0.9, where 1 is the maximum; inactive means score below 0.9). The note with it: mRNA level, 48 h; actives raise or lower the signal. In short, it runs like this: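 Human HepaRG cells were dosed for 48 h in serum-free induction medium with 0.5% DMSO vehicle, eight-point half-log series from 100 uM, in duplicate. UGT1A6 mRNA was measured by qRT-PCR, normalized to ACTB, GAPDH, POLR2A, and fitted bidirectionally against DMSO.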

Read-out in assay [2]: X-box binding protein 1 (XBP1), XBP1 (gene 7494)
As to the kind of experiment: LTEA_HepaRG_XBP1: Life Technologies and Expression Analysis (LTEA) Assay for X-box binding protein 1 (XBP1) using HepaRG (AID 2283540; active means hit-call score of the fitted dose curve at least 0.9, where 1 is the maximum; inactive means score below 0.9). The note with it: mRNA level, 48 h; actives raise or lower the signal. In short, it runs like this: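 Differentiated human HepaRG cells in serum-free induction medium were exposed in duplicate for 48 h to eight half-log concentrations up to 100 uM in 0.5% DMSO. XBP1 mRNA was quantified by qRT-PCR, normalised to ACTB, GAPDH and POLR2A, with bidirectional fitting against DMSO.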

Assay [3] in a line: ATG_XTT_Cytotoxicity: Cytotoxicity Assessment in the Attagene TRANS-FACTORIAL HepG2 Assay (AID 2283584).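 On AC50: cells exposed to compound for 24 h before reading; active means loss of viability signal versus DMSO baseline.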 In short, it runs like this:
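HepG2 human liver cells, transiently transfected with multiple GAL4-UAS reporter units, were dosed and read at 24 h by XTT as cell number. Loss of signal was fitted relative to DMSO negative control baseline.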

The target of assay [4] is Cellular tumor antigen p53 (Homo sapiens) (UniProt P04637). As to the kind of experiment: TOX21_p53_BLA_p2_ratio: Tox21 HCT-116 p53 Agonism Beta-lactamase Assay, Ratio, Phase 2 (AID 2283592). In short, it runs like this: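 HCT116 cells carrying a p53-responsive beta-lactamase reporter were plated, incubated 5 h at 37C, then dosed with compounds in DMSO (217-fold dilution) for 16 h. CCF4-AM substrate was added for 2 h at room temperature; the 460/530 nm emission ratio gave gain-of-signal activity relative to DMSO.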

Assay [5] can be described thus: TOX21_p53_BLA_p3_viability: Viability Assessment in the Tox21 HCT-116 p53 Agonism Beta-lactamase Assay, Phase 3 (AID 2283593).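 Further: cells exposed to compound for 16 h before reading.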 In short, it runs like this: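 Cellular ATP was quantified by CellTiter-Glo luminescence, read after 30 min at room temperature. Beforehand, HCT116 cells (4000/well) received compound 5 h post-seeding, 217-fold diluted from DMSO, then incubated 16 h at 37C.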

The target in assay [6] is Cellular tumor antigen p53 (Homo sapiens) (UniProt P04637). As to the kind of experiment: TOX21_p53_BLA_p3_ratio: Tox21 HCT-116 p53 Agonism Beta-lactamase Assay, Ratio, Phase 3 (AID 2283596). In short, it runs like this: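 HCT116 p53-bla cells (4000/well) given compound in DMSO (217-fold dilution) after 5 h, incubated 16 h at 37C. CCF4-AM substrate 2 h at room temperature; 460/530 nm emission ratio, gain fitted against DMSO.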

A short description of assay [7]: TOX21_p53_BLA_p4_viability: Viability Assessment in the Tox21 HCT-116 p53 Agonism Beta-lactamase Assay, Phase 4 (AID 2283597).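 Further: hits lower the luminescence signal meaning cytotoxicity.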 In short, it runs like this:
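HCT116 p53-bla cells (4000/well) rested 5 h at 37C, then received compounds in DMSO (217-fold dilution) for 16 h at 37C, 5% CO2. CellTiter-Glo was added after the CCF4-AM read, and luminescence was read after 30 min at room temperature.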

Assay [8] addresses Cellular tumor antigen p53 (Homo sapiens) (UniProt P04637). In words: TOX21_p53_BLA_p5_ratio: Tox21 HCT-116 p53 Agonism Beta-lactamase Assay, Ratio, Phase 5 (AID 2283599). In short, it runs like this: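 Beta-lactamase reporter ratio (blue 460 nm over green 530 nm, 405 nm excitation) after 2 h CCF4-AM loading, in HCT-116 cells exposed 16 h at 37 C to compounds pinned at 217-fold dilution. Increases relative to DMSO baseline scored.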

Assay [9] in a line: TOX21_p53_BLA_p5_viability: Viability Assessment in the Tox21 HCT-116 p53 Agonism Beta-lactamase Assay, Phase 5 (AID 2283600). In short, it runs like this: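 Cells were plated at 4000/well, rested 5 h at 37C, then given compounds in DMSO (217-fold dilution) for 16 h at 37C, 5% CO2. Following the CCF4-AM beta-lactamase read, CellTiter-Glo was added and luminescence was read after 30 min at room temperature.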

A short description of assay [10]: LTEA_HepaRG_LDH_cytotoxicity: Cytotoxicity Assessment in the Life Technologies and Expression Analysis (LTEA) Assay (AID 2283563). In short, it runs like this: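 Differentiated human HepaRG cells, plated 48 h beforehand, were switched to serum-free induction medium and exposed for 48 h to eight half-log concentrations (top 100 uM) in 0.5% DMSO. LDH was measured in spent medium; activity was fitted relative to DMSO vehicle.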

Sequence of Cellular tumor antigen p53 (Homo sapiens) (P04637 whole entry, looked up): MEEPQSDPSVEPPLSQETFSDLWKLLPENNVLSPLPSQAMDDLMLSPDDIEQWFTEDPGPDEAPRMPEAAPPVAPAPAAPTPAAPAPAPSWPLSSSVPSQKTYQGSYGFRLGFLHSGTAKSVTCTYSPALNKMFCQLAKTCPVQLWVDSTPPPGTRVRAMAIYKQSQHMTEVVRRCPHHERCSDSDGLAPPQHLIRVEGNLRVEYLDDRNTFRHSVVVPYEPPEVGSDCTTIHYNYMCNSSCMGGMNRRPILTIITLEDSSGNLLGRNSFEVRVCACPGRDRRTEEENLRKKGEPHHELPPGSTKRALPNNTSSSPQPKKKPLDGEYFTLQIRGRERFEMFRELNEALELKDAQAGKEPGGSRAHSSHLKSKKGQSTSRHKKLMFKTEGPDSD

As for `CCCCCOC(C)=O`, the result in assay [1], in assay [2] and in assay [3] was inactive.

For the compound `Cc1ccc(S(=O)(=O)NC(=O)NN2CCCCCC2)cc1`, the outcome in assay [1], in assay [2] and in [3] was inactive.

Consider `OCc1c[nH]c2ccccc12`, for which the outcome in assay [3], in assay [5], in [6], in [7], in assay [8] and in assay [9] was inactive. In assay [4], the AC50 – broadly, the concentration giving half of the maximal activity seen – is 86.5 µM (active).

Turning to `NC(=O)NN=Cc1ccc([N+](=O)[O-])o1`, the call in assay [1], in assay [2], in assay [3], in assay [4], in [5] and in assay [6] was inactive. In addition, the compound was classed as inactive in assay [7], in assay [8] and in assay [9].

As to `O=C(O)c1ccc2c(c1)nc(C(=O)NC1CCN(C3CC3)CC1)n2Cc1cc(-c2ccc(Cl)s2)on1`, the compound was classed as inactive in assay [1], in assay [2], in assay [10], in assay [4], in [6] and in assay [8]. The compound was called inactive in [9].

With `Nc1ccn([C@@H]2O[C@H](CO)[C@@H](O)[C@@H]2O)c(=O)n1`, the outcome in assay [1], in assay [2] and in assay [3] was inactive.

As for `CCCCCCCCCC`, the outcome in [1], in assay [2], in assay [4], in assay [6], in assay [7] and in assay [8] was inactive. For the same compound, the compound was called inactive in assay [9].

As for `CC(C)c1nnc2ccc(-c3ocnc3-c3cc(F)ccc3F)cn12`, the AC50 in [1] was 80.3 µM (active); in assay [2], 39 µM (active). In addition, the result in [10], in [5], in assay [7] and in [8] was inactive.

On to `CC[C@H](C)C(=O)O[C@H]1C[C@H](O)C=C2C=C[C@H](C)[C@H](CC[C@@H](O)C[C@@H](O)CC(=O)O)[C@H]21`, for which the compound was classed as inactive in assay [1], in assay [2] and in assay [3].

For `c1ccc2c(c1)-c1cccc3c1c-2cc1ccccc13`, the compound was classed as inactive in [1] and in assay [3]. In addition, the AC50 in assay [2] was 12.7 µM (active).

Regarding `OCCOCCOCCO`, the compound was called inactive in assay [1], in [2], in assay [3], in assay [4], in assay [5] and in assay [6]. Moreover, the compound was classed as inactive in assay [7] and in assay [8].

Regarding `Cn1cc[nH]c1=S`, the compound was classed as inactive in [1], in assay [2] and in [3].

Turning to `OC[C@H]1O[C@@H]2O[C@H]3[C@H](O)[C@@H](O)[C@@H](O[C@H]4[C@H](O)[C@@H](O)[C@@H](O[C@H]5[C@H](O)[C@@H](O)[C@@H](O[C@H]6[C@H](O)[C@@H](O)[C@@H](O[C@H]7[C@H](O)[C@@H](O)[C@@H](O[C@H]1[C@H](O)[C@H]2O)O[C@@H]7CO)O[C@@H]6CO)O[C@@H]5CO)O[C@@H]4CO)O[C@@H]3CO`, the compound was called inactive in assay [1], in assay [2] and in [3].

Consider `NC(N)=O`, for which the outcome in assay [1], in [2] and in assay [3] was inactive.

Turning to `CCCCCCCCN(C)C`, the outcome in assay [1], in assay [2], in assay [3], in assay [6], in [7] and in assay [8] was inactive. Besides, the result in [9] was inactive.

For the compound `O=S1(=O)CCCO1`, the compound was classed as inactive in assay [1], in [2], in [3], in assay [4], in assay [6] and in [7]. For the same compound, the outcome in [8] and in assay [9] was inactive.

As for `CCc1cccc(CC)c1N`, the compound was classed as inactive in assay [1], in assay [2], in assay [3], in assay [4], in assay [5] and in assay [6]. Besides, the result in assay [8] and in assay [9] was inactive.

As for `CCCCCCCC/C=C\CCCCCCCC(=O)OC[C@@H](O)[C@H]1OC[C@H](O)[C@H]1O`, the compound was classed as inactive in assay [1], in assay [2], in [3], in assay [4], in [5] and in [6]. Besides, the outcome in [8] and in [9] was inactive.

Regarding `CCCCCCCCCCCCCCO`, the call in assay [1], in [2], in assay [3], in [4], in assay [5] and in assay [6] was inactive. The compound was classed as inactive in [7] and in assay [9].

Take `CNC(C)=O`: the call in assay [1], in [2] and in assay [3] was inactive.

Regarding `CCOC(N)=O`, the result in [1], in assay [2], in assay [4], in [5], in [6] and in assay [7] was inactive. Further, the outcome in [8] and in [9] was inactive. The AC50 in [6] is 88.1 µM (active).

As for `CC1(C)C(=O)N(Cl)C(=O)N1Cl`, the compound was classed as inactive in assay [1], in assay [2], in [3], in assay [4], in assay [7] and in [8]. The compound was called inactive in assay [9].

On to `OC[C@H]1O[C@@](CO)(O[C@H]2O[C@H](CO)[C@@H](O)[C@H](O)[C@H]2O)[C@@H](O)[C@@H]1O`, for which the outcome in assay [1], in [2] and in [3] was inactive.

For the compound `CCN(CC)C(=S)SSC(=S)N(CC)CC`, the compound was called inactive in [1], in assay [2] and in assay [3].

Consider `Cc1cccc(O)c1C`, for which the result in [3], in assay [5], in [6], in assay [8] and in assay [9] was inactive.

Take `CCCC(CCC)C(=O)O`: the outcome in [1], in assay [2] and in assay [3] was inactive.

As to `CC(C)C(=O)Nc1ccc([N+](=O)[O-])c(C(F)(F)F)c1`, the values for the concentration at half-maximal activity (AC50) in assay [1] and in assay [2] were 74.7 µM (active) and 12.2 µM (active), respectively. In addition, the compound was called inactive in assay [3].

As for `c1ccc(C(O[C@@H]2CCCN(CCc3ccc4c(c3)OCO4)C2)c2ccccc2)cc1`, the AC50 in assay [1] was 83 µM (active); in assay [4], 70.1 µM (active). Also, the compound was called inactive in assay [2], in assay [5], in assay [6], in [7] and in [8].

Turning to `O=C(N[C@H](CO)[C@H](O)c1ccc([N+](=O)[O-])cc1)C(Cl)Cl`, the compound was classed as inactive in assay [3], in assay [4], in [5], in assay [6], in assay [7] and in [8]. The call in [9] was inactive.

On to `CCn1nc(C)c2c1C(=O)NCC(c1ccc(O)cc1)=N2`, for which the result in assay [1], in assay [2], in assay [4], in assay [5], in assay [6] and in assay [8] was inactive.

For the compound `O=C(O)CO`, the outcome in [3] was inactive.

In the case of `C=CCc1cc(S(=O)(=O)c2ccc(O)c(CC=C)c2)ccc1O`, the AC50 was 80.7 µM (active) in assay [1] and 66.7 µM (active) in [2]. In addition, the call in assay [3] was inactive.

In the case of `CCCCCCCCCCCCCCCCOS(=O)(=O)O`, the compound was classed as inactive in assay [1], in assay [2], in [4], in assay [5], in assay [6] and in assay [8]. The outcome in [9] was inactive. In addition, the AC50 was 79 µM (active) in assay [3] and 36.5 µM (active) in assay [7].

`C[C@]12C=CC(=O)C=C1CC[C@H]1[C@@H]3C[C@@H](O)[C@](O)(C(=O)CO)[C@@]3(C)C[C@H](O)[C@@]12F`: the outcome in assay [1], in [2], in [3], in assay [4], in assay [5] and in assay [6] was inactive. The compound was called inactive in [7] and in assay [8].

For `S=P(N1CC1)(N1CC1)N1CC1`, the compound was classed as inactive in [3], in [4], in assay [5], in assay [6], in assay [7] and in assay [8]. Also, the call in assay [9] was inactive. The AC50 in [6] is 48.8 µM (active).

Take `O=C(O)c1cccc(C[C@@H]2COc3ccc(OCc4nc5cc(F)ccc5s4)cc3[C@@H]2O)c1`: the call in assay [1], in assay [2], in assay [4], in [6], in [7] and in [8] was inactive.

For the compound `Cn1c(=O)c2[nH]cnc2n(C)c1=O`, the result in assay [1], in assay [2], in [3], in assay [4], in [6] and in [7] was inactive. Also, the result in assay [8] and in assay [9] was inactive.

For the origin of these results see PubChem BioAssay (EPA / NIEHS).
